Measured values taken from PubChem BioAssay AID623972 (The Scripps Research Institute Molecular Screening Center, 2012).
Several values for one entry are separate records, joined by “and”; a condition that tells them apart may be missing. Equal entries are not always repeated. A number with no mark means an inactive call. Activity calls are given as the source filed them. How the calls were made is not given here.

assay: DNA binding via ethidium displacement, late-stage follow-up, artefact control for HCV NS3 helicase inhibitor project, biochemical, fluorescence, ethidium bromide (AID 623972)

**Q.** For `Cc1ccc2nc(-c3ccc4nc(-c5ccc6nc(-c7ccc8nc(-c9ccc(N)cc9)sc8c7)sc6c5)sc4c3)sc2c1S(=O)(=O)O`, which IC50 is on record?
**A.** Its IC50 is 15 µM (active) and 76 µM (active).

**Q.** With `Cc1ccc2nc(-c3ccc4nc(-c5ccc6nc(-c7ccc(N)cc7)sc6c5)sc4c3)sc2c1S(=O)(=O)O` (tested in a mixture with another compound) as the molecule, how does the IC50 read?
**A.** The IC50 was 73 µM (active).

**Q.** With `Cc1cc2sc(-c3ccc4nc(-c5ccc(N)cc5)sc4c3)nc2cc1S(=O)(=O)O` as the molecule, how does the IC50 read?
**A.** Its IC50 is greater than 100 µM.

**Q.** Which IC50 does the source give for `CCOc1ccc2c(NNC(=O)c3cnccn3)c3c(nc2c1)CCCC3` here?
**A.** Its IC50 is greater than 100 µM.

**Q.** Which IC50 does the source give for `Cc1cc2sc(-c3ccc(N)cc3)nc2cc1S(=O)(=O)O` here?
**A.** Its IC50 is greater than 100 µM.

**Q.** For `CCN(CC)c1ccc(-c2nc3ccc(C)c(S(=O)(=O)O)c3s2)cc1`, which IC50 is on record?
**A.** Its IC50 is greater than 100 µM.

**Q.** For `Cc1ccc2nc(-c3ccc4nc(-c5ccc(N)cc5)sc4c3)sc2c1S(=O)(=O)O`, which IC50 is on record?
**A.** Its IC50 is greater than 100 µM.

**Q.** For `COc1cccc2c(=O)c3cc(Cl)cc(C(=O)Nc4cc(Cl)ccn4)c3[nH]c12`, which IC50 is on record?
**A.** Its IC50 is greater than 100 µM.

**Q.** Which IC50 does the source give for `CCN(CC)c1ccc(-c2nc3ccc(-c4nc5ccc(C)c(S(=O)(=O)O)c5s4)cc3s2)cc1` here?
**A.** Its IC50 is greater than 100 µM.

**Q.** For `Cc1ccc2nc(-c3ccc4nc(-c5ccc6nc(-c7ccc(N)cc7)sc6c5)sc4c3)sc2c1S(=O)(=O)O`, which IC50 is on record?
**A.** The IC50 was 55 µM (active).

**Q.** Which IC50 does the source give for `CN1CCN(Cc2cc(CN3CCN(C)CC3)c(O)c(=O)c(CN3CCN(C)CC3)c2)CC1` here?
**A.** The IC50 was 31 µM (active).

**Q.** For `Cc1ccc2nc(-c3ccc(N)cc3)sc2c1S(=O)(=O)O`, which IC50 is on record?
**A.** The IC50 was greater than 100 µM.

**Q.** With `Cc1cc(C(O)(c2ccc(Nc3ccccc3)cc2)c2ccc(Nc3ccc(S(=O)(=O)O)cc3)cc2)ccc1N` (stereo not drawn) as the molecule, how does the IC50 read?
**A.** Its IC50 is 4 µM (active).
